Assay outcomes as filed in PubChem BioAssay.
A549 tox – kills or reduces viability of A549 cells in Nrf2 counter-screen. A549 ARE-Fluc cells, CellTiter-Fluor viability, 18-24 h. Potency, µM (highest dose often 46 µM), without a hit: at the top dose activity change, negative = cytotoxicity, usual class: inhibitors. actives 0.16% (n = 390,000); also: potency is read from the fitted curve at half-maximal effect; % is scaled to controls: 0 for no effect and ±100 for the full control effect
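Cytotoxicity counterscreen: CellTiter-Fluor fluorescence was measured in A549 ARE_Fluc cells after 18-24 h of compound exposure in a concentration series. The subsequent BugLite luminescent read reports ARE-luciferase activity.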
Nrf2 ARE act – Nrf2 pathway activation; AREc32 ARE-luciferase reporter (MCF7-derived line), luminescence, 24 h; Potency, µM (series often up to 46.1 µM), inactives show at the top dose activation, actives largely listed as activators; actives 0.31% (n = 410,000); also: potency is read from the fitted curve at half-maximal effect; % of control where 0% means no effect; nearly all actives have a fitted effect of over 65% in size
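Luminescent ARE reporter assay in AREc32_Fluc cells: overnight plating at 37 deg C, 24 hr compound incubation, Steady-Glo added, 30 min RT before reading.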
LDHA block – LDHA (human) enzyme inhibition; actives 0.15% (n = 480,000); purified LDHA, NADH/diaphorase-resazurin fluorescence; stronger effect = lower value; activity change, % (values are at about 110 or 230 µM); P00338; AID 1347041; in the data active = activity change below about -30%; inconclusive = mostly about -25% to -30%;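 also: plate controls were DMSO wells for no effect and wells without enzyme for full effect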
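Remaining NADH was detected by diaphorase (0.133 mg/mL) converting 37 µM resazurin to fluorescent resorufin, read at 0 and 20 minutes. The preceding 5-minute room-temperature reaction used 2 nM LDHA, 0.2 mM sodium pyruvate and 0.06 mM NADH at pH 7.4.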
Nrf2 inh – Nrf2 pathway inhibition | A549 ARE-Fluc reporter, luciferase luminescence, 18-24 h | Potency, µM (series often up to 46 µM), inactives show at the top dose activity change, negative = inhibition, actives largely listed as inhibitors | actives 2.1% (n = 360,000); also: potency is read from the fitted curve at half-maximal effect; % is scaled to controls: 0 for no effect and ±100 for the full control effect; nearly all actives have a fitted effect of over 60% in size
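Reporter: ARE-Fluc in A549. Exposure: 18-24 h, 37 °C, 5% CO2, 5% FBS OPTI-MEM. Readouts: fluorescent cytotoxicity (CellTiter-Fluor), then luminescent Nrf2 signal after BugLite.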
ERG Ets-DNA blk – blocks human ERG Ets domain binding to DNA | P11308 | fluorescence polarization, His-ERG Ets domain / labelled DNA | Potency, µM (titrated, usually from 76.9 µM), for the others: at the highest dose FP activity, negative = inhibition, hits mostly inhibitors | actives 0.028% (n = 370,000); active = well fitted inhibition curve with a large enough effect in the polarisation, with a control signal flat; inconclusive = small, poorly fitted or top-dose-only effect, or effect the other way, or a change in a side signal; inactive = no such curve, though single readings can be large or run the other way; the % refers to the polarisation;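 also: polarization taken with two DNA probes labelled with fluorescein and Texas red; potency is read from the fitted curve at half-maximal effect; % of control where 0% means no effect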
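His-tagged ERG Ets domain (1 uM in the protein solution; 300mM KCl, 50mM Tris-HCl, 1mM EDTA, 1mM DTT, pH 7.5) received compound, then a probe mix of 5 nM fluorescein-DNA and 100nM Texas-615-DNA. Fluorescence polarization was read for both dyes.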
ALOX12 inh – ALOX12 (human) lipoxygenase inhibition; Potency, µM (doses to about 108 µM), without a hit: at the highest dose activity change, negative = inhibition, hits mostly inhibitors; AID 1671190; purified 12hLO, xylenol orange hydroperoxide absorbance; actives 1.1% (n = 580,000); also: potency is read from the fitted curve at half-maximal effect; % is scaled to controls: 0 for no effect and ±100 for the full control effect
Target sequence (P18054 whole entry, looked up): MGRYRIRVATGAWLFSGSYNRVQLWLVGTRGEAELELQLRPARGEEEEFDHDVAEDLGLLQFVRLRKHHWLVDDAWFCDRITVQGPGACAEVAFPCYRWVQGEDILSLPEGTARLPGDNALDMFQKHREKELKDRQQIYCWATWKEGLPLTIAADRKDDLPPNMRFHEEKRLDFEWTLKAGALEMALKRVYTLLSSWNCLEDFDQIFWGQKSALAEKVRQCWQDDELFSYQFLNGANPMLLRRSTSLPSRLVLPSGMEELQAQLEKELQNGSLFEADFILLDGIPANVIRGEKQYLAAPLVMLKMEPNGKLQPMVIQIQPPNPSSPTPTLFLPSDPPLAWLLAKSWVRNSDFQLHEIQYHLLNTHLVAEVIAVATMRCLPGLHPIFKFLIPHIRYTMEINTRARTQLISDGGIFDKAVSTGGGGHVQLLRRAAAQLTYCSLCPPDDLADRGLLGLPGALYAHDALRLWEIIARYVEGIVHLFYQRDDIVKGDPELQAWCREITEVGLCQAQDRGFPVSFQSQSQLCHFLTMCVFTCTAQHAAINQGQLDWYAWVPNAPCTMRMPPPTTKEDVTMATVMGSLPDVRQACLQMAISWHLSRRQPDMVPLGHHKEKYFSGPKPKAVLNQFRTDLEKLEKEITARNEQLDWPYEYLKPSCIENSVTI
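Purified human 12hLO (150 nM final) in 25 mM Hepes, 0.01% Triton X-100, pH 7.0 was preincubated 15 min at room temperature with compound. Then 40 uM arachidonic acid was added, 30 min. Hydroperoxide was read by Fe-XO absorbance ratio 573/405 nm.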
* hit, by the source's call; ? = inconclusive; nt = no result shown; [ ] = another dose, or the depositor's remark. Shown are actives, neighbours in structure and some others; about 2.7% of the full set was active somewhere. Unless noted, calls follow the shape of the dose curve; as a rule, active = well fitted curve in the direction sought with a large enough effect; inconclusive = small, poorly fitted or top-dose-only effect, or another doubt; inactive = no such curve, though single readings can be large; an effect the other way counts as inactive or inconclusive.

SMILES	A549 tox	Nrf2 ARE act	LDHA block	Nrf2 inh	ERG Ets-DNA blk	ALOX12 inh
CCn1c(C)nc([N+](=O)[O-])c1Sc1ccc(F)cc1	-9%	?	0	?	-15%	0%
NS(=O)(=O)c1ccc(O)c(NC(=O)c2ccc([N+](=O)[O-])o2)c1	-11%	10µM*	-3	1%	8%	1%
COc1cc(NC(=O)c2nccnc2C(=O)O)cc(OC)c1	0%	-2%	6	21%	9%	4.5µM*
CC(=O)N1CCC2(CC1)C/C(=N\NC(=S)Nc1ccc(C)cc1)c1cc(O)ccc1O2	15%	6%	1	2%	-1%	45µM*
Cc1cc(C)n2nc(SC(C)C(=O)Nc3c(Cl)cc(Cl)cc3Cl)nc2n1 (configuration not stated)	nt	nt	21	nt	nt	?
CCn1c(/C=C/c2ccccc2F)nc2ccccc2c1=O	0%	2.8µM*	-8	4%	5%	-2%
COc1cc2c(cc1OC)/C(=C/C(=O)N1CCOCC1)NC(C)(C)C2	-7%	0%	-4	nt	3%	?
Cc1cc(NC2=CC(=O)C(=O)c3ccccc32)no1	?	-2%	36	?	-4%	40µM*
COc1ccc(/C=C2/C(=O)ON=C2C)cc1Br	5%	-1%	7	?	5%	?
CN1/C(=C/C(=S)NC(=O)C2(C)CC2(Cl)Cl)C(C)(C)c2ccccc21 (configuration not stated)	-12%	4%	-5	?	23%	22µM*
CC(C)COc1ccc(S(=O)(=O)NNC(=O)c2cc3ccccc3o2)cc1	1%	2%	-2	-7%	1%	22µM*
CCc1cc(CNC(=O)c2ccc3nc(Cc4ccc(OC)c(OC)c4)oc3c2)on1	-9%	2%	2	21µM*	15%	13%
O=C(N/N=C/c1cccc(Oc2ccccc2)c1)c1cccc(Br)c1	0%[1.84 µM]	3%	-5	18µM*	-22%	3%
O=C(NN1C(=O)/C(=C/C=C/c2ccccc2)SC1=S)c1ccncc1	-17%	?	-7	?	58%	?
Cc1ccc(S(=O)C(c2ccccc2)c2ccccc2)cc1 (configuration not stated)	0%	-1%	-6	-13%	1%	22µM*
Cc1nc(-c2ccc(O)c(O)c2)cs1	-1%	8%	28	9%	9%	7.1µM*
CN(C)Cc1cc(C(C)(C)C)c(O)c(C(C)(C)C)c1	-3%	2%	2	-15%	6%	0%
COc1ccc2cc3cc(C(=O)NCCN4CCN(c5ccccc5F)CC4)oc3nc2c1	?	0%	-3	18µM*	1%	0%[57.4 µM]
COc1ccc(NC(=O)c2cn(-c3ccccc3)nc2-c2ccncc2)cc1	-2%	2%[9.22 µM]	-2	12%	10%	26%
CCNc1nc(-c2ccc(S(=O)(=O)N3CCCCCC3)cc2)cs1	nt	nt	-2	nt	nt	?
COc1ccc(CN2CCN(Cc3ccc4ccccc4c3)CC2)cc1OC	-3%	0%	-34*	?	-4%	?
CC(C)(C)c1ccc(-c2nnc(SCC(=O)N3CCCC3=O)n2C2CCCC2)cc1	nt	nt	1	nt	nt	-27%
CCOC(=O)c1ccc(NCc2c(Cl)cccc2Cl)cc1	nt	nt	11	nt	nt	12%
COc1cc(NC(=S)N[C@H]2CO[C@H]3[C@@H]2OC[C@H]3OC(=O)Nc2ccccc2)cc(OC)c1	nt	nt	nt	nt	nt	-16%
CC(=O)N1c2ccc(S(=O)(=O)NCC3CCC(C(=O)NC4CCCCC4C)CC3)cc2CC1C (configuration not stated)	2%	0%	-2	?	3%	1%
SMILES	A549 tox	Nrf2 ARE act	LDHA block	Nrf2 inh	ERG Ets-DNA blk	ALOX12 inh
O=C(CN1CCCCC1)NN(Cc1ccccc1)c1ccccc1	1%	-1%	-17	13%	-4%	14µM*
CCCOc1ccc(C(=O)NNC(=S)NC(=O)c2ccco2)cc1	-22%	16%	-7	?	5%	40µM*
CCOc1cccc2c1OC(c1cc(OC)c(OC)c(OC)c1)N1N=C(c3ccc(C)o3)CC21 (configuration not stated)	-9%	13µM*	17	?	22%	nt
COc1cccc(C(=O)N2CCN(C(=O)c3cccc(F)c3)CC2)c1	-1%	-1%	0	6%	4%	-14%
O=c1c2ccccc2nc(/C=C/c2ccc([N+](=O)[O-])o2)n1CCCO	23µM*	-1%	0	21µM*	1%	?
O=C(/C=C/c1cccs1)Nc1scc(-c2ccccc2)c1C(=O)O	-14%	-2%	-11	?	75%	45µM*
O=C(CN1CCN(c2ccc(O)cc2)CC1)Nc1cccc(S(=O)(=O)N2CCCC2)c1	nt	nt	47	nt	nt	?
C/C(=N\NC(N)=S)c1ccc(Br)cc1	nt	nt	1	nt	nt	?
CC1(C)Cc2ccccc2/C(=C/C(=O)N2CCCCCC2)N1	-27%	0%	-11	26µM*	1%	?
COc1ccccc1CNC(=O)c1cnc2c(-c3ccccc3)c(C)nn2c1C	-3%	-1%	-15	-24%	2%	3%
Clc1ccc2c(c1)C(C1=NCCN1)c1ccccc1CS2 (configuration not stated)	?	0%	-6	6%	-10%	-10%
CNCc1ccc(-c2cc(Cl)ccc2Cl)o1	nt	nt	-6	nt	nt	-24%
CC(C)(C)c1ccc(/C=N/NC(=S)NC2CCCCC2)cc1	-7%	7%	-7	-19%	2%	28µM*
CCOc1ccc(CN(C)Cc2cc(=O)oc3c(C)c(C)ccc23)cc1OC	-16%	3%	0	16µM*	2%	-1%
CC(=O)Nc1cccc(S(=O)(=O)N2CCCN(S(=O)(=O)c3ccc4c(c3)OCCO4)CC2)c1	-12%	nt	0	15µM*	nt	nt
NC(=O)CCC[C@H]1NC[C@@H]2C[C@H]1CN(Cc1ccccc1)C2	nt	nt	nt	nt	nt	13%
Cc1ccc(NC(=O)C2=C(c3ccccc3)NC(=S)NC2c2ccccc2)cc1 (configuration not stated)	nt	nt	1	nt	nt	?
CC(=O)Nc1ccc2c(c1)C(=O)c1ccccc1C2=O	1%	7%	6	?	3%	-9%
O=C(N/N=C/c1ccccn1)c1cc(-c2ccc3ccccc3c2)n[nH]1	2%	6%	-34*	?	-2%	-19%
